# Source: PubChem (National Center for Advancing Translational Sciences (NCATS))
# In the library only some 8% were active in any assay of this set; here they are far more common.
# HCV inhibitor: inhibitors of hepatitis C virus infection; actives 3.4% (n = 340,000); Potency, µM (titrated, usually from 41.8 µM), most hits filed as inhibitors; Huh7.5.1 HCVcc-Cre infection, luciferase reporter, 44 h; AID 651820; active = well fitted inhibition curve with a large enough effect; inconclusive = small, poorly fitted or top-dose-only effect, or another doubt; inactive = no such curve, though single readings can be large or run the other way
#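 Cells (1,000/well) were plated 4 h before compound, then infected with HCVcc-Cre virus (~0.5 moi). After 44 h further culture, infection was read as luciferase luminescence following a 15 min substrate incubation at room temperature.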
# SARS PLpro yeast: SARS-CoV PLP inhibition in yeast. S. cerevisiae expressing SARS-CoV PLpro, growth rescue. Potency, µM (doses to about 32.9 µM), hits mostly activators. actives 0.19% (n = 330,000). AID 485353; calls by dose curve; note: nearly all actives have a fitted effect of over 55% in size
# HCMV inh: human cytomegalovirus inhibition | HFF cells, HCMV-luciferase reporter, 72 h; hits give low values | activity change, negative = inhibition, % at 57.5 µM | actives 4.5% (n = 410,000) | AID 1259415; in the data active = activity change below about -60%; inconclusive = no clear call, values can overlap the other calls; inactive = above about -39%
#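 After 16 h attachment at 37C, HFF cells received test compound and HCMV-luciferase (1 PFU/cell); reporter luminescence read 72 h later, data normalized against buffer-only and known inhibitor Salinomycin.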
# FMDV antiviral: blocks foot and mouth disease virus; actives 1.2% (n = 410,000); Potency, µM (series often up to 57.9 µM), hits mostly inhibitors; FMDV antiviral cell-based qHTS; AID 1159524; calls by dose curve; tested in HEK293T cells; note: read-out not given here; nearly all actives have a fitted effect of over 45% in size
# MARV entry inh: inhibitors of Marburg virus binding or cell entry. Marburg virus pseudotyped entry inhibition, cell reporter. Potency, µM (top dose mostly 37.8 µM), hits mostly inhibitors. actives 1.8% (n = 300,000); calls by dose curve; tested in HEK293 cells
# LASV entry inh: blocks Lassa virus binding to or entry into cells; actives 1.2% (n = 300,000); Potency, µM (highest dose often 37.9 µM), actives largely listed as inhibitors; Lassa virus pseudotype entry inhibition, cell reporter; AID 540256; calls by dose curve; tested in HEK293 cells; note: nearly all actives have a fitted effect of over 50% in size
# Numbers stand for hits; – = inactive; ? = inconclusive; · = not tested or not shown; ! = a repeat was not active.
SMILES,HCV inhibitor,SARS PLpro yeast,HCMV inh,FMDV antiviral,MARV entry inh,LASV entry inh
CC1(C)Cc2ccccc2C(NNC(=O)c2cccnc2)=N1,–,–,-92,–,–,–
O=C1/C(=C\c2ccccc2)CCC/C1=C/c1ccccc1,–,·,–,–,?,?
COc1ccc(C2C(=O)N(C3CCC(C)CC3)CC(=O)N2C2CCCCC2)cc1OC (stereo not drawn),·,·,?,–,·,–
Cc1cc(C(C)(C)CC(C)(C)C)ccc1OCCOCC[N+](C)(C)Cc1ccccc1,2.8µM,·,-94,?,·,·
Cc1cc(C)c(/C=N/n2c(C)cc(C)c(C#N)c2=O)c(C)c1,–,–,–,–,?,–
COC(=O)[C@]12C[C@H](CC(=O)NCc3cccs3)C(=O)N(CCC3=CCCCC3)C1=C[C@H](C(C)(C)C)O[C@@H]2C,·,·,–,·,·,·
c1ccc(OCCSc2nnnn2C2CCCCC2)cc1,–,–,–,–,–,14µM
COc1cccc(C2c3cc4c(cc3OC(N3CCOCC3)C2C)OCO4)c1O (stereo not drawn),–,·,–,–,–,?
O=C(O)C[C@H](SCc1ccc(C(=O)O)o1)C(=O)O,·,·,·,·,–,·
Cn1cccc1C(=O)N1CCC2(CCCN(c3cccc(-c4ccccc4)c3)C2)CC1,·,·,·,–,·,·
COc1ccc(N(C)C(=O)c2cn(C3CCCCC3)c(=O)c3c2c2ccccc2n3C)cc1,·,·,–,–,?,?
CC(C)=CC(=O)O[C@@H]1Cc2cc3ccc(=O)oc3cc2OC1(C)C,3.2µM,–,–,–,·,·
COc1ccc(N/N=C(\C#N)C(N)=O)cc1,–,–,–,–,–,–
CCCCOc1ccc(CN2CCSCC2)cc1,–,–,–,–,·,·
Oc1ccc(N=Nc2ccc(Br)cc2)c(O)c1,–,–,–,–,·,·
NC(=S)N/N=C/c1ccc(-n2nncc2-c2ccc(Cl)cc2)cc1,13µM,10µM,·,–,?,11µM
CNCCc1cnc(CCC(c2ccccc2)c2ccccc2)[nH]1,·,·,·,·,5.8µM,?
COc1ccc(S(=O)(=O)CCC(=O)N2CCN(c3ccc([N+](=O)[O-])cc3)CC2)cc1,?,–,?,?,·,·
O=C(CN1C(=O)c2ccccc2S1(=O)=O)c1ccc2c(c1)OCCCO2,–,–,-96,3.2µM,?,?
Cc1ccc(-c2nnn(CC(=O)Nc3ccc(S(=O)(=O)N4CCC(C)CC4)cc3)n2)cc1,?,–,-75,–,?,–
CN(C)CCN(C(=O)c1cccc2ccccc12)c1nc2cc3c(cc2s1)OCO3,10µM,–,-112,–,?,–
O=S1(=O)[C@H]2C[C@H](CO)O[C@@]2(CO)CN1Cc1ccc(-c2ccc(F)cc2)cc1,11µM,–,–,–,·,·
Nc1c(C(=O)OC2CCCCC2)c2nc3ccccc3nc2n1CC1CCCO1 (stereo not drawn),10µM,–,–,–,?,–
Cc1cc(C)c(NC(=S)N2CCC(N(C)CC3CCCO3)CC2)c(C)c1 (stereo not drawn),–,–,-72,–,–,–
CCOC(=O)c1cc(-c2ccc3c(c2)OCCO3)n[nH]1,–,–,–,–,5.6µM,?
SMILES,HCV inhibitor,SARS PLpro yeast,HCMV inh,FMDV antiviral,MARV entry inh,LASV entry inh
COc1ccc(C(=O)C[n+]2ccc3c(c2)nc(-c2ccccc2)n3C)cc1,–,–,-91,–,–,–
CCOC(=O)C1CCCN(Cc2c(C(=O)N3CCCCC3)nc3c(C)cccn23)C1 (stereo not drawn),–,–,–,–,–,–
CCCC(O)(c1ccc(OC)cc1)C(CN1CCOCC1)c1ccc(Cl)cc1 (stereo not drawn),–,–,–,–,·,·
COc1ccc(Nc2sc(C(=O)c3ccccc3)c(N)c2C(=O)Nc2cc(C)ccc2C)c(OC)c1,·,·,-74.1,–,·,–
O=C(c1cccc(C(F)(F)F)c1)C1CCCN(Cc2cccn2-c2ncccn2)C1 (stereo not drawn),?,–,?,?,·,·
COc1cccc(Cn2c(Oc3cc(C)cc(C)c3)nc3c2c(=O)n(C)c(=O)n3C)c1,·,·,–,–,–,?
COCCCNC(=O)c1csc([C@H]2C[C@H](O)[C@@H](CO)O2)n1,·,·,-100,–,·,·
CCCCC(=O)OC1=C(C(=O)c2ccccc2)N(CCC)S(=O)(=O)c2ccccc21,·,·,-86.1,–,?,–
Cc1cc(NS(=O)(=O)c2cn(C)c(C)n2)ccc1Br,·,·,–,–,·,–
NC(Cc1ccccc1)c1csc(NC(=O)c2cccc(OC(F)(F)F)c2)n1 (stereo not drawn),·,·,-101,?,·,·
CC/C(=C(\c1ccc(O)cc1)c1ccc(OCCN(C)C)cc1)c1ccccc1,?,–,-66.8,–,·,·
Cc1cc(C)c2nc(NNC(=O)c3ccc(S(=O)(=O)N4CCCC(C)C4)cc3)sc2c1 (stereo not drawn),7.9µM,?,-98,?,?,?
O=C(NC1CCCC1)C(c1ccc(F)cc1)N(Cc1ccc(F)cc1)C(=O)c1ccn[nH]1 (stereo not drawn),–,–,–,–,–,–
O=[N+]([O-])c1ccccc1Oc1ccc(Cl)c2cccnc12,?,–,–,–,?,?
CN(Cc1ccccc1)C(=O)c1cccc(NC(=O)Cc2cccc([N+](=O)[O-])c2)c1,2.8µM,–,?,?,·,·
CC(=O)c1ccc(N2CCN(C(=O)c3cc4c(C)nc5ccccc5c4o3)CC2)cc1,–,–,?,?,·,·
CCN(CC)C(=O)C1=C(C)Nc2nc3ccccc3n2C1c1ccc(Br)cc1 (stereo not drawn),·,·,–,–,–,–
CCOC(=O)C1(CCOC)CCN(C/C=C/c2ccccc2OC)CC1,11µM,·,–,?,·,·
COC(=O)c1ccc(N2C(c3ccsc3)=Cc3cc4c(cc3C2CC(=O)c2ccco2)OCO4)cc1 (stereo not drawn),·,·,-69,–,·,·
CCCCS(=O)(=O)CC(O)CSc1nc(-c2ccc(C)cc2)cc(-c2ccccc2)c1C#N (stereo not drawn),·,·,–,–,·,?
O=C(Nc1cccc(-c2nc3ccccc3o2)c1)c1ccc(N2C(=O)C3C4C=CC(C4)C3C2=O)cc1 (stereo not drawn),?,–,–,32µM,?,?
C=C1C(=O)O[C@@H]2[C@H]3O[C@]3(C)CCC=C(C)CC[C@@H]12,·,·,·,–,22.4µM,9.2µM
CC(=O)c1ccc(NC(=O)/C=C/c2ccc(C)o2)cc1,·,·,–,–,?,–
COc1cccc(-c2ccc3ncnc(NCc4cnc(C)cn4)c3c2)c1,·,·,·,–,·,·
Cc1ccc(Cl)c(OCC(=O)NCC(c2cccs2)N2CCOCC2)c1 (stereo not drawn),12.6µM,–,-67.7,?,?,?
